Laboratory results from PubChem BioAssay AID1159580 (chemical genetic matrix, 2015).
Screen size: about 5,500 compounds; about 2,000 (36%) were called active. Another 18% or so got no clear call; they are omitted. Rule as the data show it: active = normalized growth mostly below about 0.91 (no sharp cut-off); inconclusive = no clear call, values can overlap the other calls; inactive = mostly above about 0.92. This is one part of the list.

Test: chemical genetic growth profiling, strain panel (AID 1159580);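 also: tested at 20 µM; growth read once vehicle control cultures reached saturation at 30 °C; 1 = growth at the plate median or of vehicle wells; lower values mean less growth of the strain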
Details: S. cerevisiae deletion strains, growth OD
[1] = locus YHR030C, strain SLT2, hits give low values
[2] = locus YHR079C, strain IRE1, hits give low values
[3] = locus YJL095W, strain BCK1, hits give low values
[4] = locus YJR066W, strain TOR1, hits give low values
[5] = locus YLR113W, strain HOG1, hits give low values
[6] = locus YNL183C, strain NPR1, hits give low values
[7] = locus YOR231W, strain MKK1, hits give low values
[8] = locus YPL256C, strain CLN2, hits give low values

Measured: normalized growth

O=C(O)c1cccc2cccc(C(=O)O)c12
active: locus YAR019C, strain CDC15, hits give low values 0.085 | locus YBL105C, strain PKC1, hits give low values 0.0837 | locus YBR135W, strain CKS1, hits give low values 0.0904 | locus YBR136W, strain MEC1, hits give low values 0.0904 | locus YBR160W, strain CDC28, hits give low values 0.086 | locus YDL017W, strain CDC7, hits give low values 0.0824 | locus YDL028C, strain MPS1, hits give low values 0.0878 | locus YDL108W, strain KIN28, hits give low values 0.0876 | locus YDL214C, strain PRR2, hits give low values 0.0872 | locus YDR052C, strain DBF4, hits give low values 0.0886 | locus YDR054C, strain cdc34, hits give low values 0.0879 | locus YDR477W, strain SNF1, hits give low values 0.0946 | locus YER123W, strain YCK3, hits give low values 0.0991 | locus YER133W, strain GLC7, hits give low values 0.0939 | locus YFL009W, strain cdc4, hits give low values 0.0889 | locus YFL029C, strain CAK1, hits give low values 0.0833 | locus YFR003C, strain YPI1, hits give low values 0.0828 | locus YFR019W, strain FAB1, hits give low values 0.0952 | locus YGR040W, strain KSS1, hits give low values 0.11 | locus YGR052W, strain FMP48, hits give low values 0.113 | locus YGR092W, strain DBF2, hits give low values 0.107 | [1] 0.123 | [2] 0.109 | locus YHR082C, strain KSP1, hits give low values 0.135 | locus YHR205W, strain SCH9, hits give low values 0.0046 | locus YIL147C, strain SLN1, hits give low values 0.0851 | [3] 0.118 | locus YJL128C, strain PBS2, hits give low values 0.0989 | locus YJL157C, strain FAR1, hits give low values 0.0897 | locus YJR016C, strain ILV3, hits give low values 0.0848 | locus YJR066W, strain TOR1 (second series), hits give low values 0.101 | [4] 0.145 | locus YKL048C, strain ELM1, hits give low values 0.12 | locus YKL067W, strain YNK1, hits give low values 0.0918 | locus YKL101W, strain HSL1, hits give low values 0.114 | locus YKL193C, strain SDS22, hits give low values 0.0868 | locus YKL203C, strain TOR2, hits give low values 0.108 | [5] 0.184 | locus YLR133W, strain CKI1, hits give low values 0.0857 | locus YLR403W, strain SFP1, hits give low values 0.00123 | locus YML070W, strain DAK1, hits give low values 0.117 | locus YMR001C, strain CDC5, hits give low values 0.0843 | locus YMR205C, strain PFK2 (second series), hits give low values 0.0905 | locus YMR277W, strain FCP1, hits give low values 0.0893 | locus YNL006W, strain LST8, hits give low values 0.077 | locus YNL020C, strain ARK1, hits give low values 0.0896 | locus YNL161W, strain CBK1, hits give low values 0.0944 | [6] 0.112 | locus YNL207W, strain RIO2, hits give low values 0.0871 | locus YNL222W, strain SSU72, hits give low values 0.089 | locus YNL307C, strain MCK1 (second series), hits give low values 0.103 | locus YOL078W, strain AVO1, hits give low values 0.0865 | locus YOL136C, strain PFK27, hits give low values 0.0961 | locus YOR061W, strain CKA2, hits give low values 0.0989 | locus YOR119C, strain RIO1, hits give low values 0.104 | [7] 0.115 | locus YOR329C, strain SCD5, hits give low values 0.082 | locus YPL031C, strain PHO85, hits give low values 0.102 | locus YPL153C, strain RAD53, hits give low values 0.101 | locus YPL204W, strain HRR25, hits give low values 0.0938 | locus YPL209C, strain IPL1, hits give low values 0.0815 | [8] 0.162 | locus YPR025C, strain CCL1, hits give low values 0.0896 | locus YPR106W, strain ISR1, hits give low values 0.281 | strain NNK1, hits give low values 0.0867 | strain TSCII, hits give low values 0.0877

O=C(O)c1cccc(O)c1O
inactive: locus YAL021C, strain ccr4, hits give low values 1.02 | locus YAL026C, strain drs2, hits give low values 1.02 | locus YAL030W, strain snc1, hits give low values 1.01 | locus YBL061C, strain skt5, hits give low values 1.03 | locus YBR009C, strain hhf1, hits give low values 1.02 | locus YBR023C, strain chs3, hits give low values 1.02 | locus YBR171W, strain sec66, hits give low values 1.03 | locus YBR231C, strain swc5, hits give low values 1.02 | locus YBR279W, strain paf1, hits give low values 1.02 | locus YCL011C, strain gbp2, hits give low values 1.02 | locus YCL016C, strain dcc1, hits give low values 1.01 | locus YCL061C, strain MRC1, hits give low values 1.01 | locus YCL069W, strain vba3, hits give low values 1.02 | locus YCR088W, strain abp1, hits give low values 1.02 | locus YDL005C, strain med2, hits give low values 1.02 | locus YDL040C, strain nat1, hits give low values 1.02 | locus YDR001C, strain nth1, hits give low values 1.02 | locus YDR069C, strain doa4, hits give low values 1.02 | locus YDR137W, strain rgp1, hits give low values 1.02 | locus YDR159W, strain sac3, hits give low values 1.03 | locus YDR195W, strain ref2 0.997 | locus YDR297W, strain sur2, hits give low values 1.02 | locus YDR334W, strain swr1, hits give low values 1.02 | locus YDR335W, strain msn5, hits give low values 1.02 | locus YDR392W, strain spt3, hits give low values 1.04 | locus YEL003W, strain gim4, hits give low values 1.02 | locus YEL037C, strain rad23, hits give low values 1.02 | locus YEL061C, strain CIN8 (second series), hits give low values 1.02 | locus YER015W, strain faa2, hits give low values 1.03 | locus YER016W, strain bim1, hits give low values 1.01 | locus YER111C, strain swi4, hits give low values 1.03 | locus YER155C, strain BEM2 (second series), hits give low values 1.04 | locus YFR010W, strain ubp6, hits give low values 1.02 | locus YGL167C, strain pmr1, hits give low values 1.02 | locus YGL173C, strain kem1, hits give low values 1.03 | locus YGL227W, strain vid30, hits give low values 1.03 | locus YGL240W, strain doc1, hits give low values 1.02 | locus YGL253W, strain hxk2, hits give low values 1.02 | locus YHR013C, strain ard1, hits give low values 1.02 | locus YHR027C, strain rpn1, hits give low values 1.01 | [1] 1.06 | [2] 1.03 | locus YHR142W, strain chs7, hits give low values 1.01 | locus YJL092W, strain hpr5, hits give low values 1.02 | locus YJL095W, strain BCK1 (second series), hits give low values 1.01 | [3] 1.03 | locus YJL115W, strain asf1, hits give low values 1.03 | locus YJL129C, strain trk1, hits give low values 1.04 | locus YJL154C, strain vps35, hits give low values 1.02 | locus YJL164C, strain tpk1, hits give low values 1 | locus YJL166W, strain qcr8, hits give low values 1.02 | locus YJL187C, strain SWE1, hits give low values 1.03 | [4] 0.99 | locus YKL160W, strain elf1, hits give low values 1.03 | locus YKR026C, strain gcn3, hits give low values 1.03 | locus YKR091W, strain srl3, hits give low values 1.02 | locus YLL001W, strain dnm1, hits give low values 1.02 | locus YLL026W, hits give low values 1.02 | locus YLL041C, strain sdh2, hits give low values 1.02 | locus YLR027C, strain aat2, hits give low values 1.01 | [5] 1.06 | locus YLR221C, strain rsa3, hits give low values 1.01 | locus YLR258W, strain gsy2, hits give low values 1.02 | locus YLR262C, strain YPT6 (second series), hits give low values 1.02 | locus YLR320W, strain mms22, hits give low values 1.03 | locus YLR342W, strain FKS1, hits give low values 1.03 | locus YLR357W, strain rsc2, hits give low values 1.01 | locus YLR370C, strain arc18, hits give low values 1.01 | locus YLR384C, strain iki3, hits give low values 1.02 | locus YML120C, strain ndi1, hits give low values 1.01 | locus YMR058W, strain fet3, hits give low values 1.02 | locus YMR125W, strain sto1, hits give low values 1.04 | locus YMR129W, hits give low values 1.03 | locus YMR205C, strain PFK2, hits give low values 1.03 | locus YMR231W, strain pep5, hits give low values 1.02 | locus YNL071W, strain lat1, hits give low values 1.01 | [6] 0.987 | locus YNL209W, strain ssb2, hits give low values 1.02 | locus YNL248C, strain rpa49, hits give low values 1.01 | locus YNL322C, strain KRE1 (second series), hits give low values 1.02 | locus YNR049C, strain mso1, hits give low values 1.02 | locus YOR001W, strain rrp6, hits give low values 1.03 | locus YOR070C, strain gyp1, hits give low values 1.02 | locus YOR080W, strain dia2, hits give low values 1.02 | locus YOR083W, strain WHI5, hits give low values 1.03 | locus YOR106W, strain vam3, hits give low values 1.02 | [7] 1.05 | locus YOR265W, strain rbl2, hits give low values 1.01 | locus YOR270C, strain vph1, hits give low values 1.05 | locus YOR290C, strain snf2, hits give low values 1.03 | locus YPL051W, strain arl3, hits give low values 1.02 | locus YPL078C, strain atp4, hits give low values 1.03 | locus YPL106C, strain sse1, hits give low values 1.02 | locus YPL240C, strain hsp82, hits give low values 1.03 | [8] 1.05
